# Test results from PMC5540273 (PLoS ONE, 2017).
# How the values were obtained:
# Details in all cases: concentration: 1 μM, replicates: in singlicate; n = 1
# MST2 = test system: T1, MST2
# T1 construct: gene STK3
# MST3 = test system: T2, MST3
# T2 construct: gene STK24
# MST4 = test system: MST4
# MTOR = test system: MTOR
# MUSK = test system: MUSK
# MYLK2 = test system: MYLK2
# MYLK4 = test system: MYLK4
# MYLK = test system: MYLK
# MYO3A = test system: MYO3A
# MYO3B = test system: MYO3B
# 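Also: KINOMEscan kinase panel screen.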
SMILES,%Inh (MST2) [%],%Inh (MST3) [%],%Inh (MST4) [%],%Inh (MTOR) [%],%Inh (MUSK) [%],%Inh (MYLK2) [%],%Inh (MYLK4) [%],%Inh (MYLK) [%],%Inh (MYO3A) [%],%Inh (MYO3B) [%]
Cc1cc(N2Cc3ccccc3C2)nc(Nc2ccc(S(=O)(=O)N3CCOCC3)cc2)n1.Cl [GSK1669917],0,0,0,9,0,0,0,12,0,0
Cn1ccc2ncnc(Oc3ccc(Nc4nc5ccccc5[nH]4)cc3)c21,5,0,0,0,21,0,0,0,0,0
COC(=O)c1c(-c2ccccc2)c2cc(OC)ccc2c(=O)n1Cc1ccccc1,26,20,0,0,11,0,8,0,9,0
Cn1ccc2ncnc(Oc3cccc(C(=O)Nc4ccccc4)c3)c21,13,20,7,0,0,0,4,0,0,4
CCn1c(-c2cccnc2O)nc2cnccc21 [SB-736715],23,0,0,0,0,15,0,0,0,3
Cn1cncc1-c1ccc2ncnc(Nc3ccc(OCc4ccccc4)cc3)c2c1 [GW320571],0,0,0,30,21,20,0,6,0,0
COc1cc2ncn(-c3cc(OCC4CCCO4)c(C(N)=O)s3)c2cc1OC (stereo not drawn) [GSK204607],1,6,0,11,1,0,81,19,15,0
COc1ccc(CNC(=O)NC2CCN(c3ccnc(Nc4cc(OC)c(OC)c(OC)c4)n3)C2)cc1 (stereo not drawn) [GSK1379748],1,0,0,14,2,4,2,10,36,0
Cc1nnc(-c2ccc3occ(-c4ccc(S(C)=O)cc4)c3c2)[nH]1 (stereo not drawn),0,11,0,10,16,4,7,11,0,2
COc1cccc(NC(=O)NC2CCN(c3ccnc(Nc4ccc(F)cc4)n3)C2)c1 (stereo not drawn) [GSK1379721],17,0,0,19,0,1,6,0,25,6
Nc1ncnc2[nH]c(-c3ccccc3)nc12 [AH5015],0,0,1,9,18,0,30,7,8,0
Cc1csc(-c2nc(Nc3ccncc3)c3ccccc3n2)n1 [GW869640],0,11,40,74,11,5,0,26,2,36
Cc1cccc(-c2nc(Nc3ccncc3)c3ccccc3n2)n1 [GW855857],0,3,0,50,17,7,7,12,0,17
Cc1c(O)cccc1Nc1ccnc2ccc(C(F)(F)F)cc12.Cl [GW466413],0,0,0,0,0,0,0,0,0,0
Nc1nc(-c2nccs2)c(-c2ccnc3ccccc23)s1 [GW693542],75,0,0,15,15,11,0,11,3,0
CS(=O)(=O)c1ccc(-c2nc3n(c2-c2ccncc2)CCC3)cc1 [SKF-105942],0,0,0,0,12,0,4,17,25,77
Cl.Oc1ccc(-c2nc(-c3ccccc3)[nH]c2-c2ccncc2)cc1 [SB-428218],0,0,0,32,0,0,17,22,46,0
COc1ccccc1CNC(=O)c1cc(C(=O)c2ccccc2C)c[nH]1 [GSK364507],0,0,0,13,7,6,3,19,6,2
